Screens as filed in PubChem.
TIM10 inh: growth inhibitors of TIM10 yeast strain; inhibition, % at 10 µM; S. cerevisiae TIM10 strain growth, BacTiter-Glo luminescence, 24 h; 330,000 compounds, 1.4% hits;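 active = inhibition of 40% or more at the single tested concentration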;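 note: wild-type TIM10 isogenic control strain grown at permissive 25 °C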
NALP3 yeast inh: NALP3 inhibition in yeast | 330,000 compounds, 0.39% hits | Yeast reconstituted NLRP3/ASC/caspase-1, beta-gal luminescence, 24 h | inhibition, % at 10 µM | AID 2825;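 active = inhibition of 50% or more; inactive = inhibition below 50%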;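 note: plate controls were induced DMSO wells for no effect and uninduced yeast grown without galactose for full effect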
tim10-1 inh: tim10-1 yeast growth inhibition; S. cerevisiae tim10-1 ts strain growth, BacTiter-Glo, 24 h; inhibition, % at 20 µM; 330,000 compounds, 2.2% hits; AID 463190;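 active = inhibition of at least 40%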;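 note: mutant grown at 25 °C; 0% = DMSO wells with yeast and 100% = wells holding no yeast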
tim23-1 inh: growth inhibitors of tim23-1 mutant yeast | 330,000 compounds, 1.3% hits | inhibition, % at 20 µM | AID 463212 | S. cerevisiae tim23-1 growth, BacTiter-Glo luminescence, 24 h;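 active = growth inhibition of the mutant yeast at or above 50%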;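 note: temperature-sensitive mutant grown at 25 °C; plate controls were DMSO-treated mutant yeast for no effect and medium wells lacking yeast for full effect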
NALP1 yeast inh: inhibitors of NALP1 inflammasome in yeast | 280,000 compounds, 0.61% hits | inhibition, % at 10 µM | S. cerevisiae NALP1/ASC/caspase-1 growth, X-gal OD620, 72 h | AID 2071; in the data active = inhibition mostly above about 24%, no sharp cut-off; inactive = mostly below about 32%
V-ATPase pHluor: yeast V-ATPase proton transport regulation by pHLuorin. 350,000 compounds, 0.37% hits. response, % at 10 µM. AID 504577. S. cerevisiae, pHLuorin cytosolic pH fluorescence; in the data active = response mostly above about 7.3%, no sharp cut-off; inactive = mostly below about 5.4%; note: actives read high
tim10-1 confirm: tim10-1 yeast growth inhibition, confirmed; shares compounds with tim10-1 inh; S. cerevisiae tim10-1 ts strain growth, BacTiter-Glo, 24 h; inhibition, % at 20 µM; 7,400 compounds, 56% hits; AID 463213;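 active = inhibition of yeast growth at or above a set limit in either of two repeat tests at 20 µM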;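 note: tim10-1 mutant grown at permissive 25 °C to find synthetic lethal compounds; 0% = DMSO yeast wells and 100% = medium wells without yeast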
The depositor's hits bear a star; / = no result given. A selection: hits, their analogues and other compounds. The true share with any hit is near 4.2%.

SMILES	TIM10 inh	NALP3 yeast inh	tim10-1 inh	tim23-1 inh	NALP1 yeast inh	V-ATPase pHluor	tim10-1 confirm
Cc1ccc(NC2=C(Cl)C(=O)OC2OC(=O)c2ccc(C)cc2)cc1 (configuration not stated)	36.3	19.3	29.2	42.7	-1.6	2.8	/
COc1cccc(CN2CCN(C(=O)c3ccc(-c4ccccc4)cc3)CC2)c1OC	39.2	27.7	44.3*	30.7	17.1	-0.8	26.7
COCCCNc1c2c3c(cccc3[nH]c1=O)C(=O)c1ccccc1-2	31.0	-2.7	40.5*	15.7	15.3	-0.7	22.9
COc1ccccc1-c1csc(-n2ncc(C#N)c2N)n1	4.6	21.9	-6.3	-2.9	14.5	-0.8	/
COc1ccc(NC(=O)Oc2cc(C)ccc2C(C)C)cc1	-26.7	29.2	-16.8	14.5	-11.6	-4.9	/
COc1ccc(CN(C(=O)COc2ccc(C)c(C)c2)C2CCS(=O)(=O)C2)cc1OC (configuration not stated)	1.3	-7.2	8.2	17.9	1.4	-1.6	/
COc1ccc(C)cc1NS(=O)(=O)c1ccc(-c2cnc(C3CC3)o2)cc1	-21.2	-4.4	43.3*	36.8	-5.5	0.4	1.5
C=CCSc1nc(N(CC)CC)c2sccc2n1	19.1	25.1	43.6*	37.2	-6.3	-1.6	28.4
O=C(C(=O)N1CCN(c2ccccc2F)CC1)c1cn(CC(=O)N2CCCC2)c2ccccc12	/	/	/	/	/	-0.5	/
NS(=O)(=O)c1ccc(CCNC(=O)c2ccc3ccccc3n2)cc1	5.4	-3.8	5.1	5.7	-2.0	-1.3	/
CC(=O)Nc1ccc(S(=O)(=O)NCCC(=O)NC(C)c2cccs2)cc1 (configuration not stated)	10.8	-0.7	-15.5	-6.4	/	3.6	/
Cc1ccc(OCCNc2ccc(C(F)(F)F)cc2[N+](=O)[O-])cc1	0.7	8.1	2.7	6.9	21.0	-1.5	/
Cc1ccccc1N=C1Nc2ccccc2N[C@]12C[C@H]1CCC(=O)N3CC[C@@H](C2)[C@@H]13	/	/	/	/	/	5.7	/
COc1ccc2nc(C)cc(N3CCN(S(=O)(=O)c4ccccc4F)CC3)c2c1	29.5	25.4	40.2*	46.6	/	-2.6	20.6
CC(C)Cn1c(N)c(C(=O)COC(=O)c2ccc(Cl)cc2)c(=O)n(C)c1=O	32.9	13.7	31.7	31.3	5.5	-3.9	/
Oc1c(CN2CCN(c3ccccn3)CC2)cc(Cl)c2cccnc12	25.5	37.1	52.3*	45.7	79.2*	2.8	19.4
CCN(CC)CCC(=O)c1ccc(F)cc1	3.2	17.6	19.7	24.0	-13.3	-1.9	/
CCc1ccccc1NC1Nc2cc(C)nn2S1 (configuration not stated)	6.8	22.3	26.8	27.2	-13.9	-2.7	/
COc1cc(OC)cc(C(=O)Nc2nc(-c3ccccc3)c(-c3ccccc3)o2)c1	21.3	-24.3	43.5*	10.4	13.2	2.2	32.8*
Cc1ccc(-c2noc(CN(C(=O)C(c3ccccc3)c3ccccc3)C(C)C)n2)cc1	17.2	2.9	40.6*	15.9	19.7	0.9	25.1
N#Cc1cn(-c2cccc(C(F)(F)F)c2)c(=O)[nH]c1=O	4.2	8.0	0.2	7.7	5.8	-1.3	/
CC(=O)Nc1ccc2nc(NC(=O)COc3cccc(C)c3)sc2c1	23.0	10.9	16.7	9.7	9.2	0.5	/
COC(=O)c1ccccc1NC(=O)CN1CCOCC1	2.9	10.1	1.8	14.6	-2.3	0.8	/
CCOC(=O)Nc1nc(-c2ccccc2)c(C(=O)c2ccccc2)s1	37.7	10.1	40.2*	40.0	-1.1	5.8	29.0
O=c1[nH]nc(SCc2nc3ccccc3s2)n1C1CC1	25.3	8.1	16.3	10.5	2.5	0.3	/
SMILES	TIM10 inh	NALP3 yeast inh	tim10-1 inh	tim23-1 inh	NALP1 yeast inh	V-ATPase pHluor	tim10-1 confirm
O=C(Nc1nncs1)c1cc2c(s1)CCC2	4.8	33.1	-2.6	19.1	-5.3	-1.2	/
COc1ccc2cc3cc(C(=O)N(C)C4CCCCC4)oc3nc2c1	15.1	18.8	45.3*	48.7	-10.6	3.4	-13.2
COc1ccc(CN(C2CCCC2)S(=O)(=O)c2ccc(-n3cnnn3)cc2)cc1	34.0	14.0	40.2*	33.9	5.6	-1.8	34.7*
CCC(C)n1c(SCC(=O)Nc2cc(C)on2)nc2ccccc2c1=O (configuration not stated)	23.5	-10.9	26.6	24.9	5.2	-2.2	/
O=C(O)c1c(Cl)c(Cl)c(Cl)c(Cl)c1C(=O)OCC1CCCO1 (configuration not stated)	/	/	/	/	/	-0.1	/
C=C1CCC[C@]2(C)C[C@H]3OC(=O)C(CNCCN(C)C)[C@H]3CC12 (some centres not stated)	16.3	-10.9	45.7*	33.3	2.5	3.5	43.7*
COc1ccc(S(=O)(=O)NCCC(=O)N2CCCN(C)CC2)cc1	1.3	23.7	-5.0	4.9	/	-1.1	/
COc1ccc(C(O)C(CN2CCOCC2)c2ccccc2)cc1F (configuration not stated)	-5.4	13.5	15.1	21.4	16.8	4.6	/
Cc1ccc(C)c(-c2cc(C(=O)NNC(=S)NCC(C)C)c3ccccc3n2)c1	18.2	-1.4	47.0*	26.4	11.0	-2.2	31.4
C(=N\Nc1nc2ccccc2[nH]1)/c1ccc2c(c1)OCO2	/	/	/	/	-9.7	1.0	/
COc1ccc(C(=O)NCCOc2ccccc2Cl)c(OC)c1OC	-54.0	11.8	-3.1	-15.2	37.3	11.0	/
CCCCN(CC)C(=O)C1CCC(CNS(=O)(=O)c2cccc3nsnc23)CC1 (configuration not stated)	-1.5	8.4	7.6	8.6	1.1	0.1	/
COC(=O)Nc1nc(-c2ccccc2)c(C(=O)c2ccc(Cl)cc2)s1	0.2	9.5	4.6	0.7	-9.1	7.3	/
O=C(O)CCCC(=O)N1N=C(c2ccccc2)CC1c1cccs1 (configuration not stated)	-5.7	0.3	-4.2	-0.3	-0.2	0.0	/
C=CCn1c(SCc2ccc(C#N)cc2)nnc1-c1ccc(C)cc1	17.3	-3.2	44.4*	35.8	6.3	-0.6	28.1
CCOC(=O)c1c(NC(=S)N2CCN(C)CC2)sc(C)c1-c1ccccc1	28.3	24.6	42.9*	45.1	10.7	-1.9	31.4*
Cc1nc2cc(C(=O)OCC(=O)NC34CC5CC(CC(C5)C3)C4)ccc2n1-c1ccccc1	27.8	1.3	40.2*	34.2	/	-2.4	31.9*
COc1ccc(/C=N/Nc2ncnc3sc4c(c23)CCCC4)cc1OC	25.9	10.9	40.8*	10.7	22.4	2.9	17.9
CCN(CC)C(=O)c1sc(NC(=O)c2cccs2)c(C#N)c1C	15.7	-7.2	43.8*	33.2	-5.2	6.6	24.6
Clc1ccc(N2CCN(c3ccnc(Cl)n3)CC2)cc1	12.3	23.1	11.2	13.5	/	-0.5	/
